Among the data in PubChem BioAssay are z-score and composite z-score values, retold here.

Activity calls are given as the source filed them.

The nature of assay [1]: optical density shifts of acrAB sulA E. coli – strain DRC41, OD650, 48 h, E. coli filamentation inducer project, primary screen (AID 1152).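 Further: E. coli MC1000 strain DRC41 lacking acrAB efflux pump and sulA.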 As to conditions: higher = more signal, called active from +8 up or from −8 down.
Assay [2] can be described thus: probe aLefty1 binding on compound microarray – biochemical, small-molecule microarray, 635/667 nm fluorescence, primary screen (AID 1153).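 Further: score merges spot fluorescence with signal-to-noise ratio from the scanned slide images.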 As to conditions: higher = more signal.
Assay [3] is described as follows: plasmodial surface anion channel blockers, osmotic lysis – cell-based, P. falciparum Indochina, OD700, 1 h, primary screen (AID 1154). The conditions noted are these: P. falciparum Indochina infected RBC osmotic lysis, higher = more signal, called active from +8 up or from −8 down.
A short description of assay [4]: plasmodial surface anion channel blockers, osmotic lysis – cell-based, P. falciparum Indochina, OD700, 2 h, primary screen (AID 1155).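 Further: lysis reports solute entry through the parasite surface anion channel PSAC.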 As to conditions: P. falciparum Indochina infected erythrocytes, higher = more signal, called active from +8 up or from −8 down.
A short description of assay [5]: changes in parasitized red cell lysis, either direction – P. falciparum Indochina, OD700, 3 h, PSAC antagonist project, primary screen (AID 1156). The conditions noted are these: P. falciparum-infected erythrocytes, osmotic lysis, higher = more signal, called active from +8 up or from −8 down.
Assay [6] in a line: plasmodial surface anion channel blockers, osmotic lysis – cell-based, P. falciparum Indochina, OD700, 18 h, primary screen (AID 1157). The conditions noted are these: P. falciparum Indochina infected erythrocytes, osmotic lysis OD700, 18 h; higher = more signal, called active from +8 up or from −8 down.
A short description of assay [7]: S6 kinase pathway phospho-S6 level changes – cell-based, A549, cytoblot, luminescence, serum-stimulated, primary screen (AID 1158).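 Further: serum-stimulated A549 lung adenocarcinoma cells; signal is phosphorylated S6 detected by cytoblot immunostaining with HRP secondary.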 As to conditions: 5 h, higher = more signal.
The target in assay [8] is NADPH oxidase 2 (Homo sapiens) (UniProt P04839). In words: compounds shifting NOX2 Amplex Red fluorescence – cell-based, HEK293-NOX2, PMA-stimulated, NOX inhibitor project, primary screen (AID 1159). Further: test concentration not given here. The conditions noted are these: 45 min, higher = more signal, called active from +8 up or from −8 down.
NADPH oxidase 2 (Homo sapiens), sequence (P04839 whole entry, looked up): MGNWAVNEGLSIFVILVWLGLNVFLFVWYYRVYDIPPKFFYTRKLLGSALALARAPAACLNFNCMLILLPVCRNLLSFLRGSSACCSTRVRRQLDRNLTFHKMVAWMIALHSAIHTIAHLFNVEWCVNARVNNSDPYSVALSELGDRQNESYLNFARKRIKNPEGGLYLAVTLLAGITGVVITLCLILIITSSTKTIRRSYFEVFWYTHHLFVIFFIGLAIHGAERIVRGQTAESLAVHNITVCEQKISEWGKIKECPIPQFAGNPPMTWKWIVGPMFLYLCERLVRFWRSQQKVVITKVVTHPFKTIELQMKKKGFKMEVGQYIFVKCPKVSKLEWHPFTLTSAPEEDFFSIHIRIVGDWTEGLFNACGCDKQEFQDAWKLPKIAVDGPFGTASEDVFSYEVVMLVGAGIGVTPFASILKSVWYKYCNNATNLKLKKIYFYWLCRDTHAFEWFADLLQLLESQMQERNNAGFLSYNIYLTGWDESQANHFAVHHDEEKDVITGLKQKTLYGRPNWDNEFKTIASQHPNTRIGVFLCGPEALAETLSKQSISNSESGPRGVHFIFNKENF
For assay [9], the target named is NADPH oxidase 4 (Homo sapiens) (UniProt Q9NPH5). The experiment in a line: compounds shifting NOX4 Amplex Red fluorescence – cell-based, HEK293-NOX4, tetracycline-induced, NOX inhibitor project, primary screen (AID 1160). The conditions noted are these: HEK293-NOX4, Amplex Red H2O2 fluorescence, 45 min; higher = more signal, called active from +8 up or from −8 down.
NADPH oxidase 4 (Homo sapiens), sequence (Q9NPH5 whole entry, looked up): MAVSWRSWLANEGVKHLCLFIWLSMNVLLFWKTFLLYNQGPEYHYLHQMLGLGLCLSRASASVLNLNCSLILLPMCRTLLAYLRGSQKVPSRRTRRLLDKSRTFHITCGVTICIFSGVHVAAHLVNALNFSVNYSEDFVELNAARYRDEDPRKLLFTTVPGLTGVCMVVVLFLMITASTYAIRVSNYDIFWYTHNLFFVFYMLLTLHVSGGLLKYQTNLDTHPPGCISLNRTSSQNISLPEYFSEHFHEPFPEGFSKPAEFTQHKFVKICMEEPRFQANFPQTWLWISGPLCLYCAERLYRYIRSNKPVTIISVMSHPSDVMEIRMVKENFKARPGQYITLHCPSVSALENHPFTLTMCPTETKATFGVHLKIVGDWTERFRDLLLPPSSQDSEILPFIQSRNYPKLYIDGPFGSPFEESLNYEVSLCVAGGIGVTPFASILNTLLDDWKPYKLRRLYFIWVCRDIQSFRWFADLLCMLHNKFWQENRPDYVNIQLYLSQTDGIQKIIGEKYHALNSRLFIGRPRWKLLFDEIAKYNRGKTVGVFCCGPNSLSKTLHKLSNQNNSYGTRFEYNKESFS

Assay [10] concerns the target NADPH oxidase 5 (Homo sapiens) (UniProt Q96PH1). The experiment in a line: compounds shifting NOX5 Amplex Red fluorescence – cell-based, HEK293-NOX5, NOX inhibitor project, primary screen (AID 1161). The conditions noted are these: HEK293-NOX5, ionomycin, 45 min, higher = more signal.

NADPH oxidase 5 (Homo sapiens), sequence (Q96PH1 whole entry, looked up): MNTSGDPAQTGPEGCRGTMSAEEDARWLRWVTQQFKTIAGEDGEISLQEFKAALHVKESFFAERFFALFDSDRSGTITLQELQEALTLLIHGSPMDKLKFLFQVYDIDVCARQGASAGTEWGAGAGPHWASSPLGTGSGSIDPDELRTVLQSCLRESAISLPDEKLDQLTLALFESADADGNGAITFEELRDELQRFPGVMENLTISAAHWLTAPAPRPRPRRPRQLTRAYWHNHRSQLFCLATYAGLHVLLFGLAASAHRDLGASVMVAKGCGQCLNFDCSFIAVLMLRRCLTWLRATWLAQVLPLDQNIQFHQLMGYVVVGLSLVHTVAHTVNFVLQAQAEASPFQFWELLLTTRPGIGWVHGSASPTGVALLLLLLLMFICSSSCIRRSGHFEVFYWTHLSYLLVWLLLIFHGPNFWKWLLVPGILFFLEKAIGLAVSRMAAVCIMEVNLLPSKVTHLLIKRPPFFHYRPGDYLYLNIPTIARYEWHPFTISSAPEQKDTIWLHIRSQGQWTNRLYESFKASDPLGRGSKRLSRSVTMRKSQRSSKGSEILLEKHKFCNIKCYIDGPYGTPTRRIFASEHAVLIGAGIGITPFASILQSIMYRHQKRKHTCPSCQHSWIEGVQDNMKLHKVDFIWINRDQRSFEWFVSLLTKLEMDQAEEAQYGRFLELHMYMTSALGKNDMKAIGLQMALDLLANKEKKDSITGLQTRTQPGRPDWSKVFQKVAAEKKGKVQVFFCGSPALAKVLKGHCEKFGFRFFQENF

On to `COc1ccc(COC2OC[C@]3(C)[C@H]4C5=C(CN3C(=O)OC(C)(C)C)[C@H](C)C(CO)C(CO)C5CC[C@@H]24)cc1` (stereo not given in full), for which the z-score in [1] was -2.31 (inactive); in assay [3], 1.81 (inactive); in assay [4], 0.0544 (inactive); in [5] it was 1.95 (inactive); in assay [6], 0.741 (inactive); in assay [7], -0.139. Further, the z-score was -0.543 (inactive) in [8], -3.44 (inactive) in assay [9] and -3.88 in assay [10]. The molecule also yielded a composite z-score in [2] of 0.638.
In the case of `O=C1c2ccccc2[C@@]2(Cc3ccccc3N(CCN3CCOCC3)C2=O)[C@H](c2ccc(CO)cc2)N1Cc1ccccc1`, the z-score in assay [1] was 1.04 (inactive); in [3] it was 0.884 (inactive); in assay [4] it was -0.273 (inactive); in assay [5], -0.378 (inactive); in [6], 0.646 (inactive); in assay [7] it was 0.215. In addition, the z-score in [8] is 0.0706 (inactive); in [9], -0.582 (inactive); in assay [10] it was -0.606. Besides, the composite z-score in assay [2] was -0.0479.
In the case of `CC(C)C[C@H]1NC(=O)[C@@]23C(=O)N[C@@H](Cc4ccccc4)C2[C@H](C)[C@@]2(C)O[C@H]2C3/C=C/C/C=C\CNC(=O)[C@H](Cc2ccccc2)NC1=O` (stereo not given in full), the z-score in assay [1] is -0.0044 (inactive); in [3], 2.14 (inactive); in [4], -0.0365 (inactive); in [5], 1.58 (inactive); in assay [6], 0.207 (inactive); in assay [7], -0.175. In addition, the z-score in assay [8] was 0.845 (inactive); in assay [9], -0.847 (inactive); in assay [10], 0.971. For the same molecule, the composite z-score in [2] turned out to be 0.0999.
Regarding `C=C(CCCC)/C(=C/C[C@@H](OC(C)=O)c1ccccc1OCCO)c1cnc2ccccc2c1`, the z-score in assay [1] is -0.19 (inactive); in assay [3], 21.1 (active); in [4] it was 4.29 (inactive); in assay [5], 1.96 (inactive); in [6], 1.39 (inactive); in assay [7] it was 0.132. Further, the figures for the z-score in [8], in assay [9] and in assay [10] were -1.87 (inactive), -1.61 (inactive) and -1.79, respectively. Moreover, the composite z-score in assay [2] was 0.082.
In the case of `C#CCNC(=O)[C@H](Cc1ccccc1)NC(=O)CCC(=O)O`, the z-score in [1] was -0.077 (inactive); in assay [3], -0.168 (inactive); in assay [4], 0.748 (inactive); in assay [5], -0.707 (inactive); in assay [6], 0.0401 (inactive); in [7], -0.665. Besides, the z-score is 0.658 (inactive) in assay [8], -0.198 (inactive) in assay [9] and 0.0788 in [10]. In assay [2], this molecule showed a composite z-score of -0.36.
On to `COC(=O)[C@@]1(Cc2ccc(F)cc2)[C@H]2c3cc(C(=O)N4CCCC4)n(Cc4cc(C)n(C)n4)c3C[C@H]2CN1C(=O)c1ccccc1`, for which the z-score is -0.859 (inactive) in assay [1]; 2.02 (inactive) in assay [3]; 0.0953 (inactive) in [4]; 0.424 (inactive) in assay [5]; 0.742 (inactive) in assay [6]; -0.301 in assay [7]. Also, the figures for the z-score in [8], in assay [9] and in assay [10] were 1.16 (inactive), 0.368 (inactive) and -0.196, respectively. In assay [2], this molecule came in with a composite z-score of 0.291.
Regarding `C=C(C)C1C(=C)CN([C@H](CO)c2ccccc2)C1=O` (stereo not given in full), the z-score in assay [1] was -1.08 (inactive); in assay [3], 0.391 (inactive); in [4], 0.497 (inactive); in assay [5], 0.711 (inactive); in [6], -0.0396 (inactive); in assay [7], -0.272. In addition, the z-score is 1.98 (inactive) in assay [8], 0.998 (inactive) in assay [9] and -0.846 in [10]. Further, in [2], the composite z-score was -0.285.
For the molecule `CN1C(=O)C2C=CC(C(O)C3CC=CCC3)N(NC(=O)OC(C)(C)C)C2C1=O` (stereo not given), the z-score in [1] is -1.49 (inactive); in [3] it was 0.23 (inactive); in assay [4] it was 0.737 (inactive); in assay [5], -0.138 (inactive); in assay [6] it was 0.312 (inactive); in assay [7], -1.01. Also, the values for the z-score in [8], in assay [9] and in assay [10] were -0.92 (inactive), -0.861 (inactive) and -0.716, respectively. The composite z-score in assay [2] was -0.168.
For the molecule `C#CCN(CC=C(C)C)[C@H](CO)c1ccccc1`, the z-score in assay [1] was 0.0373 (inactive); in assay [3] it was -0.214 (inactive); in assay [4] it was -1.3 (inactive); in assay [5], -0.717 (inactive); in [6] it was -2.12 (inactive); in assay [7] it was 1.22. The z-score in assay [8] was -0.0535 (inactive); in [9] it was -0.102 (inactive); in assay [10], -1.84. In addition, the composite z-score in assay [2] stood at 0.213.
`C=C(CCCC)C(=O)CC[C@@H](OC(=O)c1cccnc1)c1ccc(CO)o1`: the z-score in [1] was -0.367 (inactive); in assay [3], 3.22 (inactive); in [4] it was 0.449 (inactive); in [5], 0.873 (inactive); in assay [6] it was 0.258 (inactive); in assay [7], 0.264. The results for the z-score in assay [8], in [9] and in [10] were 0.341 (inactive), -0.942 (inactive) and -1.04, respectively. Further, in [2], the composite z-score was -0.289.
As for `CCCCc1cn(C[C@H](Cc2ccccc2)NC(=O)N[C@H](CO)CCc2oc(C(C)=O)c(C(=O)OC)c2C(=O)OC)nn1`, the z-score in assay [1] is 0.135 (inactive); in assay [3], 1.66 (inactive); in [4], -0.983 (inactive); in [5], 1.21 (inactive); in assay [6] it was -0.496 (inactive); in assay [7], 0.847. For the same molecule, the results for the z-score in assay [8], in assay [9] and in assay [10] were -4.81 (inactive), -2.87 (inactive) and -2.48, respectively. In assay [2], this molecule returned a composite z-score of 0.086.
Regarding `CN(C)C(=O)[C@@]1(Cc2ccccc2CN=[N+]=[N-])N=C(c2ccc(OCCCO)cc2)O[C@H]1c1ccccc1`, the z-score in [1] is 0.381 (inactive); in [3], 20.9 (active); in assay [4], 5.46 (inactive); in [5], 1.59 (inactive); in assay [6] it was 1.45 (inactive); in assay [7] it was -0.0813. Further, the z-score in assay [8] is -2.45 (inactive); in assay [9], -0.0483 (inactive); in [10], 0.524. In assay [2], this molecule yielded a composite z-score of 1.18.
For the molecule `CCOC(=O)C[C@H]1[C@H](OC(=O)c2cc3ccccc3oc2=O)[C@@H](NC(=O)Cc2ccc(OC)cc2)c2cc(OCCCO)ccc2N1C(=O)c1ccccc1`, the z-score was 0.386 (inactive) in assay [1]; 0.743 (inactive) in assay [3]; -1.44 (inactive) in assay [4]; 0.776 (inactive) in [5]; -2.76 (inactive) in [6]; 1.03 in [7]. For the same molecule, the z-score in assay [8] is -0.569 (inactive); in assay [9], -0.523 (inactive); in assay [10], -0.286. In addition, in [2], the composite z-score was 0.0942.
